What all share (parameters): scale not given: direction of the effect not stated beside the values
In experiment [1] the target is Protein translocase subunit SecA (Escherichia coli (strain K12)) (UniProt P10408). In words: Assay to Identify E. coli SecA ATPase Inhibitors. To be noted: 30 µM. It is filed as functional.
Experiment [2] has as its target T1, Ubiquitin-activating enzyme e1, putative (Leishmania donovani (strain BPK282A1)) (UniProt E9BSI1).
T1 sequence (whole entry): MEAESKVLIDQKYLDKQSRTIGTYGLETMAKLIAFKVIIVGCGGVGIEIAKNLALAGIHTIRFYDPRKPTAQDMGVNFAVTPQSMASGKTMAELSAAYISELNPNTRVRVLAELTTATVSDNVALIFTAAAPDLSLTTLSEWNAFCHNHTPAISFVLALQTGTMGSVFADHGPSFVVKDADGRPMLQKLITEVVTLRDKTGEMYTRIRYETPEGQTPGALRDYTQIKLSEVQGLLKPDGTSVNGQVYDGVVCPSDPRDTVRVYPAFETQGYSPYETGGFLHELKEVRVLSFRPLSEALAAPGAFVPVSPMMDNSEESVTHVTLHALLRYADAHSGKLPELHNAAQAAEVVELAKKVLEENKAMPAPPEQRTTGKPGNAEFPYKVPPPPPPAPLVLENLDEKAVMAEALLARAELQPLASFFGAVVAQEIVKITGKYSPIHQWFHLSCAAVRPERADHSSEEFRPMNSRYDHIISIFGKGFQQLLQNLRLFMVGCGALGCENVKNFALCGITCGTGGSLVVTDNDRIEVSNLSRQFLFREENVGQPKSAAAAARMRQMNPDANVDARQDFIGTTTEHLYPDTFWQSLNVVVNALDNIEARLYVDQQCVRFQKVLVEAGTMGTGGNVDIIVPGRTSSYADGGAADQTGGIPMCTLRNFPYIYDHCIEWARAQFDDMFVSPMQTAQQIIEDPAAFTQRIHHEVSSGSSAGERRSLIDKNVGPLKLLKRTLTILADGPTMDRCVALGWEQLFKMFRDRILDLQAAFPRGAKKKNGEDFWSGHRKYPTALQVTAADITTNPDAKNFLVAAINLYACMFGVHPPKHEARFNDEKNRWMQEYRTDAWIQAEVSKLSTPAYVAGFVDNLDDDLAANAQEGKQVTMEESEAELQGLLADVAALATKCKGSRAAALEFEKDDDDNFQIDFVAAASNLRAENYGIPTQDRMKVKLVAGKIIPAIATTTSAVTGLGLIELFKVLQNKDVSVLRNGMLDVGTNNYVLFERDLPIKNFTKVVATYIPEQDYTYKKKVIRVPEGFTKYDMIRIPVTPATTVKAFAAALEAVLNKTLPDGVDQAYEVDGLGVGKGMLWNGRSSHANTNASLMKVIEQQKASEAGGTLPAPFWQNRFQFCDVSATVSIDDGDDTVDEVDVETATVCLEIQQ
The experiment in a line: Leishmania donovani Ubiquitin Activating Enzyme (LdE1). To be noted: 30 µM. It is filed as functional.

The target of experiment [3] is AMP-activated protein kinase, AMPK (Homo sapiens) (UniProt P54646+O43741+P54619+Q9UGJ0+Q9Y478+Q13131+Q9UGI9). In words: AMP-dependent Kinase enzyme assay. An in vitro enzyme assay that detects ADP turnover that is directly proportional to AMPK activity. This uses naive AMPK that is activated during the assay with MK-8722. It is filed as functional. To be noted: 30 µM.

The target in experiment [4] is Sialic acid-binding Ig-like lectin 9 (Homo sapiens) (UniProt Q9Y336). The experiment in a line: Hs-Siglec9 ALPHAscreen SOP 20170721. The settings on record: 10 µM.
Sequence of Sialic acid-binding Ig-like lectin 9 (Homo sapiens) (Q9Y336 whole entry): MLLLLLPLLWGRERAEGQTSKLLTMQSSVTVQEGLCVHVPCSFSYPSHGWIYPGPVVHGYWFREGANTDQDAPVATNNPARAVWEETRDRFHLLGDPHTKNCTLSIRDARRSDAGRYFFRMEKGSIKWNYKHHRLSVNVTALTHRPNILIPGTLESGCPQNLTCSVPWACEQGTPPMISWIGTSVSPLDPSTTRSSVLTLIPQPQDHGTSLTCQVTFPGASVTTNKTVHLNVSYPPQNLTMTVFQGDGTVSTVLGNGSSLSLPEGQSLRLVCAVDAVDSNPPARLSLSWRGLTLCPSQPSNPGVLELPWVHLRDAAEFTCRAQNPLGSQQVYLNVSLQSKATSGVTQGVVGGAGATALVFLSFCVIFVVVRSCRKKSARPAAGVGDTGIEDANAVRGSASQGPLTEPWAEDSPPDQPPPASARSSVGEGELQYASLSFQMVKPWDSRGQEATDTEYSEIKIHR
Another experiment has as its system Trypanosoma cruzi. In words: Trypanosoma cruzi phosphomannomutase and mannose-1-phosphate guanylyltransferase assay. It is filed as functional. To be noted: 10 µM.
Experiment [5] concerns the target T2, Arginase-2, mitochondrial (Homo sapiens) (UniProt P78540).
T2 sequence (whole entry): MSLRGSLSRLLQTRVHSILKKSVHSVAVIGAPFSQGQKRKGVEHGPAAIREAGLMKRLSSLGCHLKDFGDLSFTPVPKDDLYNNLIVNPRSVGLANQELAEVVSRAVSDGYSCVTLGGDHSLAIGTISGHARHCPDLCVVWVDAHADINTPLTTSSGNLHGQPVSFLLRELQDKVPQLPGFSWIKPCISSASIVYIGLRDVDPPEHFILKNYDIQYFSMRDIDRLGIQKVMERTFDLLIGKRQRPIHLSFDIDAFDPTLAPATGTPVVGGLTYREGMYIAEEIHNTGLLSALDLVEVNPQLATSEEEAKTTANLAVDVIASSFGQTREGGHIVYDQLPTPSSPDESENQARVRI
The experiment in a line: in vitro enzyme assay to detect the production of urea directly proportional to the activity of Arginase II. Further: in the data most compounds retested in dose-response had high values. It is filed as functional. To be noted: 33.3 µM.

Experiment [6] concerns the target T3, Proteasome subunit beta (Trypanosoma cruzi) (UniProt O96673).
T3 sequence (whole entry): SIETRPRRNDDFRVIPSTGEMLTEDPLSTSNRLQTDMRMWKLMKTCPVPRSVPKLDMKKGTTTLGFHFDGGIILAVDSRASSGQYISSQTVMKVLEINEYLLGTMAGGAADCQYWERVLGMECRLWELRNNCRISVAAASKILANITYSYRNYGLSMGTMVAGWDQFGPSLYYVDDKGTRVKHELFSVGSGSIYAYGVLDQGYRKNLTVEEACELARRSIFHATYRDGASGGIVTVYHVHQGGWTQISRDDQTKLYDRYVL
The experiment in a line: Trypanosoma cruzi proteasome chymotrypsin-like activity (TcProtChymo) assay. Further: in the data most compounds retested in dose-response had high values. To be noted: 9.37 µM. It is filed as functional.

The species entered for another experiment is Homo sapiens. In words: To identify inhibition of the IFN signalling (Jak-Stat) pathway via expression of an eGFP reporter gene under the control of an IFN-stimulated response element (ISRE) containing MxA promoter. It is filed as functional. The settings on record: 30 µM.
Experiment [7] has as its target T4, Tyrosyl-tRNA synthetase, putative (Trypanosoma cruzi (strain CL Brener)) (UniProt Q4DSP6).
T4 sequence (whole entry): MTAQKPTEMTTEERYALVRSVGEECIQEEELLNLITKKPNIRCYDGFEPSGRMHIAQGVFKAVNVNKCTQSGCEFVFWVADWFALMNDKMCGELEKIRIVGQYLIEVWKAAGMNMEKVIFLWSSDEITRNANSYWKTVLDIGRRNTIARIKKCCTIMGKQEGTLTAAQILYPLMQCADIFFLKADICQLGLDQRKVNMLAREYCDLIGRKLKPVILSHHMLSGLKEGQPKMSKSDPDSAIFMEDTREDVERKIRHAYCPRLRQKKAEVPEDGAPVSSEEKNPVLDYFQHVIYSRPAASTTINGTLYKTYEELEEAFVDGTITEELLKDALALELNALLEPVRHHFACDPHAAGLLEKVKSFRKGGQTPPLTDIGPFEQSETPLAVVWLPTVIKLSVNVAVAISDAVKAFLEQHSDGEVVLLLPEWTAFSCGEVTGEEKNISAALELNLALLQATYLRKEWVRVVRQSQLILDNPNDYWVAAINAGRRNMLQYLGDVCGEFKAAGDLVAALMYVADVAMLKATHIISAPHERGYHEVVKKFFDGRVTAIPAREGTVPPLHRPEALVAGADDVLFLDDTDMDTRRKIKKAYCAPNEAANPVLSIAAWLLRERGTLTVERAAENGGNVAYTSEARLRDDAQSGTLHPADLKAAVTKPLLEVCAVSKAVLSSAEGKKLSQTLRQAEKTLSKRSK
In words: Trypanosoma cruzi tyrosyl tRNA synthetase (TcYRS) _High Tyrosine SOP. Further: in the data most compounds retested in dose-response had high values. To be noted: 30 µM. It is filed as functional.

The target of experiment [8] is T4, Tyrosyl-tRNA synthetase, putative (Trypanosoma cruzi (strain CL Brener)). The experiment in a line: Trypanosoma cruzi tyrosyl tRNA synthetase (TcYRS) SOP. It is filed as functional. The settings on record: 30 µM.
Experiment [9] has as its target Chromo domain-containing protein 1 (Saccharomyces cerevisiae (strain ATCC 204508 / S288c) (Baker's yeast)) (UniProt P32657). In words: ScCHD-1 Enzyme Inhibition Assay. Further: in the data most compounds retested in dose-response had high values. It is filed as functional. The settings on record: 30 µM.

For some assays here: Measured potencies and affinities stand elsewhere.

This passage reports Percent Effect results from ChEMBL document CHEMBL3988442, “University of Dundee, Small-Polar-MMV Screening Library” (2021).

Sequence of Protein translocase subunit SecA (Escherichia coli (strain K12)) (P10408 whole entry): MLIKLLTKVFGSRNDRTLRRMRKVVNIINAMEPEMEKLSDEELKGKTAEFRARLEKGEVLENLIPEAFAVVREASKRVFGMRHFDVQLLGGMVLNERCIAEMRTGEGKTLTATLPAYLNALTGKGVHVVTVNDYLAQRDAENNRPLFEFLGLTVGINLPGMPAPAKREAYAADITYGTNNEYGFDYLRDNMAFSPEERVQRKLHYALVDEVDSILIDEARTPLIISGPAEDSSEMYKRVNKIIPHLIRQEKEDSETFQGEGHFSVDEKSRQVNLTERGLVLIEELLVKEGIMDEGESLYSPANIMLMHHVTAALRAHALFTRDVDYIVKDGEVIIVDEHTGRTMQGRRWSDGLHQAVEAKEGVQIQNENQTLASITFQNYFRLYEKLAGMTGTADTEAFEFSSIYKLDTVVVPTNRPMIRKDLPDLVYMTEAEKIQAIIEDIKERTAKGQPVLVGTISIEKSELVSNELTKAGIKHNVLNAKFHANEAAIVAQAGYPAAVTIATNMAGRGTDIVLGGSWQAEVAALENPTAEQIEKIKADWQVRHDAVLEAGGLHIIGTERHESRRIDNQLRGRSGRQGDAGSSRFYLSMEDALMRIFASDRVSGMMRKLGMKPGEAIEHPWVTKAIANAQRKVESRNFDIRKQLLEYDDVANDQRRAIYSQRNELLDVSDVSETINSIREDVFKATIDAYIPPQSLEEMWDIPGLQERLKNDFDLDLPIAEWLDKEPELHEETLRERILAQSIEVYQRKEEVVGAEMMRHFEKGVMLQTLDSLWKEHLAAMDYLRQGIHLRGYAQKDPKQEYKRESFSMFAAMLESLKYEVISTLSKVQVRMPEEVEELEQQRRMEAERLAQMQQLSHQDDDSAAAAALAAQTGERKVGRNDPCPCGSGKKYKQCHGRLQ
Sequence of Chromo domain-containing protein 1 (Saccharomyces cerevisiae (strain ATCC 204508 / S288c) (Baker's yeast)) (P32657 whole entry, the tested form may be a part): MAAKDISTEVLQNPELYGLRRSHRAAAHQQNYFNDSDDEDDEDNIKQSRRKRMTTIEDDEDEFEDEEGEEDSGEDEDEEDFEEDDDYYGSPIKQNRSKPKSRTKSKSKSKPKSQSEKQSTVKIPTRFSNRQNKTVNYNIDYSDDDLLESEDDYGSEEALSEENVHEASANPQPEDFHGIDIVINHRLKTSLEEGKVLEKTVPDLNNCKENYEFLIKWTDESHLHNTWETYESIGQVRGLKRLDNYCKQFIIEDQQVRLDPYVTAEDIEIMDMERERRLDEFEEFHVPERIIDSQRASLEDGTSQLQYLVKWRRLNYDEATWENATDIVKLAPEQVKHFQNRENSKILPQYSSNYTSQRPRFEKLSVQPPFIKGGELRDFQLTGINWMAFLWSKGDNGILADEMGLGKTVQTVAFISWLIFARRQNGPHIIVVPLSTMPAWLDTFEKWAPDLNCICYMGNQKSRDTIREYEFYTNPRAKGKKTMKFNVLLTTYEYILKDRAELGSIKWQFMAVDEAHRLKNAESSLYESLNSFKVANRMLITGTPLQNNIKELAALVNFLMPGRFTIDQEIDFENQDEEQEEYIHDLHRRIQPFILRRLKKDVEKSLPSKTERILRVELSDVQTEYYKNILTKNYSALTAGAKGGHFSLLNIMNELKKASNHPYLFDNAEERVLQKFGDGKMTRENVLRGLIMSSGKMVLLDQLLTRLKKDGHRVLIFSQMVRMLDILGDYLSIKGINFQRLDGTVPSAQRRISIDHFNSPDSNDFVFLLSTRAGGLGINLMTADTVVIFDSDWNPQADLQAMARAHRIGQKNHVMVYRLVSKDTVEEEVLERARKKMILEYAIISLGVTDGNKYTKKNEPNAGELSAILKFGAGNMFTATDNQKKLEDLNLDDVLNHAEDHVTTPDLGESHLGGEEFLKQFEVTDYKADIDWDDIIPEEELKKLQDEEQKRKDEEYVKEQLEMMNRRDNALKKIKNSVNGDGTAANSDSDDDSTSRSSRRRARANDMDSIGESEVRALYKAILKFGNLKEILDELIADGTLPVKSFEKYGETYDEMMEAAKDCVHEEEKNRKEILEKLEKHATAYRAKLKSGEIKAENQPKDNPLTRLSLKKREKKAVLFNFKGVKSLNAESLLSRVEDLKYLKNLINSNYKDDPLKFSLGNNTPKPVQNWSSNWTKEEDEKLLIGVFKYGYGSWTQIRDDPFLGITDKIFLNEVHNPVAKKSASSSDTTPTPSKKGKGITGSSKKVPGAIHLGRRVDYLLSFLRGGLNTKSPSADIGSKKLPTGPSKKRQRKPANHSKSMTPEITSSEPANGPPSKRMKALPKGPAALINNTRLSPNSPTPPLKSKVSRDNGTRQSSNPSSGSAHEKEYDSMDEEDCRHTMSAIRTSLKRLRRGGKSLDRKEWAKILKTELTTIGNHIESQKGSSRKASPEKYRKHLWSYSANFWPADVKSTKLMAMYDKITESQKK

For `COCCNC(=O)NCc1ccc(OC(C)C)c(F)c1`, the Percent Effect was -5.47% in experiment [1]; 10.5% in experiment [2]; -1.85% in experiment [3]; 9.7% in experiment [4]; 8.5% in the experiment with Trypanosoma cruzi; -4.68% in experiment [5]. Besides, the Percent Effect came to 5.67% in experiment [6]; 2.01% in the experiment filed under Homo sapiens; 5.42% in experiment [7]; 13.6% in experiment [8]; 0.0512% in experiment [9].

`CCc1ccc(-n2c(=O)[nH]c3nc(N4CCSCC4)ncc3c2=O)cc1`: the Percent Effect in [1] was -2.14%; in experiment [2], 21.1%; in experiment [3], 0.234%; in [4] it was -5.88%; with Trypanosoma cruzi, 1.85%; in [5], 5.92%. Further, the Percent Effect is 15.8% in [6]; -2.32% in the experiment filed under Homo sapiens; 0% in [7]; 5.2% in [8]; 45.8% in experiment [9].

For `CCn1cnnc1CNC(=O)c1ccc(Cl)cc1F`, the Percent Effect is -2.15% in [1]; 16.5% in [2]; -1.73% in [3]; 3.58% in experiment [4]; 0.103% in the experiment with Trypanosoma cruzi; -6.24% in experiment [5]. Also, the Percent Effect was 16.6% in experiment [6]; 5.91% in the experiment filed under Homo sapiens; 9.38% in experiment [7]; 17.7% in experiment [8]; -13.8% in experiment [9].

Consider `CN1CCC(CCNC(=O)c2ccc(N(C)S(C)(=O)=O)cc2Cl)CC1`, for which the Percent Effect in [1] is -4.43%; in experiment [2], -10.4%; in [3], -1.14%; in experiment [4], 0.479%; with Trypanosoma cruzi, -3.44%; in experiment [5], 29%. For the same compound, the Percent Effect in experiment [6] was 6.16%; in the experiment filed under Homo sapiens, -1.88%; in [7], 0%; in experiment [8] it was -3.7%; in experiment [9] it was 2.38%.

Consider `CC(C)CC(=O)N1CCN(C(=O)N(C)C)CC2(CC(=O)N(C)C2)C1` (stereo not given), for which the Percent Effect in experiment [1] is -2.6%; in [2], -27%; in [3] it was 0.411%; in experiment [4] it was -1.03%; in the experiment on Trypanosoma cruzi, 6.25%; in experiment [5], -2.5%. Also, the Percent Effect in [6] is -1.61%; in the experiment filed under Homo sapiens, -26.2%; in [7], 2.97%; in [8] it was -3.66%; in experiment [9], -3.69%.

For the compound `CCCc1nc(CN2CCN(Cc3noc(CCC)n3)CC2)no1`, the Percent Effect in [1] was -5.83%; in experiment [2] it was 13.9%; in experiment [3] it was -4.71%; in experiment [4], 0.206%; with Trypanosoma cruzi, -0.718%; in experiment [5], -8.39%. In addition, the Percent Effect in experiment [6] is 10.5%; in the experiment filed under Homo sapiens it was 7.72%; in [7], 11.5%; in experiment [8], 17.7%; in experiment [9], -33.6%.

Turning to `OCCn1cc(CN2CCN(CCOCC(F)(F)F)CC2)cn1`, the Percent Effect in experiment [1] was 2.27%; in experiment [2], 13.5%; in [3] it was -3.44%; in [4], -6.72%; in the experiment on Trypanosoma cruzi, -8.63%; in [5] it was -3.14%. Besides, the Percent Effect is 13.6% in experiment [6]; 6.37% in the experiment filed under Homo sapiens; 4.95% in [7]; 3.66% in [8]; -2.78% in experiment [9].

`CC(C)COC(C)C(=O)NCc1ccc(N(C)C)cc1` (stereo not given): the Percent Effect is -2.38% in [1]; 23.4% in experiment [2]; 3.83% in experiment [3]; -18.6% in experiment [4]; 2.06% with Trypanosoma cruzi; -2.32% in experiment [5]. Moreover, the Percent Effect in [6] is 23.4%; in the experiment listed under Homo sapiens, 5.87%; in experiment [7], 5.71%; in experiment [8], 30.6%; in experiment [9] it was -26.1%.

Regarding `CS(=O)(=O)Cc1ccc(CNC(=O)c2cccnc2O)cc1`, the Percent Effect in experiment [1] was -1.42%; in [2], 13.9%; in experiment [3], 8.18%; in experiment [4] it was 5.03%; in the experiment on Trypanosoma cruzi, -5.64%; in [5], 1.94%. The Percent Effect in experiment [6] was 22.3%; in the experiment listed under Homo sapiens, 17.9%; in [7], 3.12%; in experiment [8], 7.59%; in experiment [9], -7.98%.

Consider `COc1c(C2CCCN2C(=O)c2ccc(Cl)o2)c(C)nn1C` (stereo not given), for which the Percent Effect was -5.93% in experiment [1]; 13.5% in experiment [2]; -4.28% in experiment [3]; 21.4% in [4]; 2.93% in the experiment on Trypanosoma cruzi; 4.17% in [5]. Moreover, the Percent Effect in [6] is 10.6%; in the experiment listed under Homo sapiens it was -2.68%; in experiment [7], 5.94%; in experiment [8] it was 18.3%; in experiment [9], -0.337%.
